# “And” between values parts separate entries of the source, which are not always exact repeats. Identical values can stand only once. Screen size: about 77,000 compounds; about 4,600 (6%) were called active. Roughly 1% stayed inconclusive and do not appear here. The sample holds actives, similar compounds and a random draw of the others, so the mix is not that of the screen. A number with no mark means an inactive call.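 The calls were made as follows: active = mean inhibition above about 93%, with at least 55% of replicates each passing it (limit read from the data, passing the limit was not always enough); inconclusive = only one of those two conditions holds; inactive = neither condition holds.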
# Assay: T. cruzi intracellular proliferation inhibitors, primary screen, cell-based, beta-gal Tulahuen parasites, NIH3T3 host, luminescence (AID 624255)
# Details: T. cruzi beta-gal in NIH3T3, GalScreen luminescence, 90 h; at 8.34 µM; active compounds read high
row,Compound,inhibition
1,OC[C@H]1[C@@H](c2ccc(-c3ccccc3F)cc2)[C@@H]2CN(Cc3ccncc3)CCCCN12,93.1%
2,C[C@@H]1CN([C@H](C)CO)S(=O)(=O)c2ccc(C#CCN(C)C)cc2O[C@@H]1CN(C)C,-35.4%
3,COc1ccc(S(=O)(=O)N[C@H]2C=C[C@@H](CC(=O)O)O[C@@H]2CO)cc1,8.59%
4,C[C@H](CO)N1C[C@H](C)[C@H](CN(C)Cc2ccc(-c3ccccc3)cc2)Oc2ccc(NC(=O)Nc3ccc(F)cc3)cc2CC1=O,100% (active)
5,Cc1ccc(S(=O)(=O)Nc2ccc3c(c2)C(=O)N(C)[C@@H]2CC[C@@H](CC(=O)O)O[C@H]2CO3)cc1,33.9%
6,CCC(=O)N(C)C[C@H]1Oc2cc(C#CC3CCCC3)ccc2S(=O)(=O)N([C@H](C)CO)C[C@@H]1C,86.4%
7,C[C@H](CO)N1C[C@H](C)[C@@H](CN(C)S(=O)(=O)c2ccccc2)Oc2ncc(C#Cc3ccccc3F)cc2C1=O,120% (active)
8,Cc1cccc(S(=O)(=O)N2CCCCN3[C@@H](CO)[C@H](c4ccc(-c5cccnc5)cc4)[C@@H]3C2)c1,12.6%
9,O=C(C1CCC1)N1CCCCN2[C@H](C1)[C@@H](c1ccc(C#CC3CCCC3)cc1)[C@@H]2CO,86.9%
10,CNC(=O)C[C@@H]1CC[C@H]2[C@@H](COc3ccc(NC(=O)NCc4ccccc4)cc3C(=O)N2C)O1,-25%
11,COc1ccc(-c2ccc3c(c2)[C@@H]2[C@@H](CCN2S(=O)(=O)c2ccccc2F)[C@H](CO)N3)cc1,36.8%
12,COCC(=O)Nc1ccc2c(c1)C(=O)N(C)C[C@H](OC)[C@@H](C)CN(C(=O)c1cnccn1)[C@H](C)CO2,7.73%
13,C[C@H](O)C#Cc1ccc([C@@H]2[C@@H](CO)N3CCCCN(C(=O)c4ccncc4)C[C@@H]23)cc1,15.2%
14,Cc1ccc(S(=O)(=O)N(C)C[C@@H]2OCCCC[C@@H](C)Oc3ccc(NS(=O)(=O)c4ccccc4)cc3C(=O)N([C@H](C)CO)C[C@@H]2C)cc1,55%
15,Cc1ccccc1S(=O)(=O)N[C@@H]1CC[C@@H](CCNS(=O)(=O)c2cccc(F)c2)O[C@H]1CO,22%
16,CCC(=O)N1CC[C@@H]2[C@@H](CO)N(C)c3ccc(-c4cccc(OC)c4)cc3[C@@H]21,104% (active)
17,C[C@@H]1CN([C@H](C)CO)C(=O)c2cc(Br)cnc2O[C@@H]1CN(C)C(=O)Nc1ccc(F)cc1,-142%
18,O=C(C1CCC1)N1CCCCN2[C@H](CO)[C@H](c3ccc(-c4ccncc4)cc3)[C@@H]2C1,99.7% (active)
19,CN1C(=O)c2cc(NS(C)(=O)=O)ccc2OC[C@@H]2O[C@@H](CC(=O)NCc3ccc(-c4ccccc4)cc3)CC[C@H]21,6.8%

row,Compound,inhibition
1,COc1ccccc1-c1ccc2c(c1)O[C@@H](CN(C)C)[C@H](C)CN([C@H](C)CO)S2(=O)=O,102% (active)
2,O=C(C1CC1)N1CCCCN2[C@H](C1)[C@@H](c1ccc(-c3cccc(F)c3)cc1)[C@@H]2CO,32.6%
3,C[C@H](CO)N1C[C@H](C)[C@H](CN(C)Cc2ccncc2)Oc2cc(-c3cncnc3)ccc2S1(=O)=O,16.7%
4,COC(=O)C[C@@H]1CC[C@@H]2[C@H](COc3ccc(NC(=O)c4ccccc4OC)cc3C(=O)N2C)O1,44.4%
5,O=C(C[C@H]1CC[C@@H]2[C@H](COC[C@H](O)CN2S(=O)(=O)c2ccc(F)cc2)O1)NCCN1CCCCC1,7.58%
6,C[C@H](CO)N1C[C@H](C)[C@H](CN(C)CC2CC2)OCCCC[C@H](C)Oc2ccc(NC(=O)c3ccncc3)cc2C1=O,29.6%
7,COc1ccc(CN(C)C[C@H]2Oc3ccc(NC(=O)Cc4ccccc4)cc3CC(=O)N([C@@H](C)CO)C[C@@H]2C)cc1,74%
8,O=C(NC1CCCCC1)[C@@H]1[C@@H](CO)[C@@H]2Cn3c(cccc3=O)[C@@H]2N1C(=O)CC1CC1,-9.4%
9,C[C@@H]1CCCCO[C@@H](CN(C)CC2CC2)[C@@H](C)CN([C@H](C)CO)C(=O)c2cc(NC(=O)C3CCCCC3)ccc2O1,89%
10,CO[C@@H]1CC[C@@H]2CCOc3ccc(C#N)cc3C(=O)N(C)C[C@H](c3ccccc3)CC(=O)N(C)C[C@H]1O2,5.08%
11,COc1ccc(-c2ccc([C@H]3[C@H]4CN(C(=O)c5ccc6c(c5)OCO6)CCCCN4[C@H]3CO)cc2)cc1,117% (active)
12,COc1ccc(S(=O)(=O)N2CCCCN3[C@H](CO)[C@H](c4ccc(C5=CCCCC5)cc4)[C@@H]3C2)cc1,88.5%
13,C[C@H]1CN([C@@H](C)CO)S(=O)(=O)c2ccc(C#CCN(C)C)cc2O[C@H]1CN(C)C(=O)CN(C)C,-25.5%
14,C[C@H]1CN([C@@H](C)CO)C(=O)Cc2cc(NS(=O)(=O)c3ccccc3)ccc2O[C@H]1CN(C)Cc1ccc(C(=O)Nc2ccccc2N)cc1,48%
15,CCC(=O)N(C)C[C@H]1Oc2ncc(-c3ccc(C#N)cc3)cc2C(=O)N([C@@H](C)CO)C[C@H]1C,51.9%
16,COc1ccc(S(=O)(=O)Nc2ccc3c(c2)C(=O)N([C@H](C)CO)C[C@H](C)[C@H](CN(C)Cc2ccc(C(F)(F)F)cc2)O3)cc1,100% (active)
17,COc1ccccc1S(=O)(=O)N[C@@H]1CC[C@H](CC(=O)N2CCN(C)CC2)O[C@@H]1CO,-19.7%
18,O=C(c1cccc(F)c1)N1CCCCN2[C@H](CO)[C@@H](c3ccc(-c4cncnc4)cc3)[C@H]2C1,44.2%
19,O=C(C[C@@H]1C[C@H]2c3cc(NC(=O)C4CCC4)ccc3O[C@H]2[C@@H](CO)O1)NCc1ccc2c(c1)OCO2,106% (active)

row,Compound,inhibition
1,COc1ccc(C#Cc2cnc3c(c2)C(=O)N([C@H](C)CO)C[C@H](C)[C@@H](CN(C)C)O3)cc1,29.3%
2,Cc1noc(C)c1S(=O)(=O)Nc1ccc2c(c1)C(=O)N([C@@H](C)CO)C[C@H](C)[C@@H](CN(C)C(=O)Nc1cccc3ccccc13)OCCCC[C@H](C)O2,104% (active)
3,COCC(=O)Nc1ccc2c(c1)[C@@H]1C[C@@H](CC(=O)N3CCN(C)CC3)O[C@H](CO)[C@@H]1O2,-9.47%
4,C[C@@H]1CCCCO[C@H](CN(C)Cc2ccc(Cl)c(Cl)c2)[C@@H](C)CN([C@@H](C)CO)C(=O)c2cc(NC(=O)Nc3ccccc3)ccc2O1,70.7%
5,COCC#Cc1ccc([C@@H]2[C@H](CO)N3CCCCN(C(=O)CN(C)C)C[C@@H]23)cc1,107% (active)
6,Cc1noc(C)c1NC(=O)N(C)C[C@@H]1OCCCC[C@H](C)Oc2ccc(NC(=O)NC3CCCCC3)cc2C(=O)N([C@H](C)CO)C[C@@H]1C,22.8%
7,Cc1ccccc1-c1ccc([C@@H]2[C@@H](CO)N3CCCCN(C(=O)Nc4cccc(F)c4)C[C@H]23)cc1,91.9%
8,CN1CCN(C(=O)C[C@H]2CC[C@H]3[C@H](COc4ccc(NC(=O)C5CC5)cc4C(=O)N3C)O2)CC1,14.2%
9,CC(C)NC(=O)N(C)C[C@@H]1Oc2ncc(-c3ccc(C(=O)N(C)C)cc3)cc2C(=O)N([C@H](C)CO)C[C@H]1C,35.4%
10,C[C@H]1CN([C@@H](C)CO)C(=O)c2cc(C#Cc3ccccc3F)cnc2O[C@@H]1CN(C)C(=O)C1CC1,-11.1%
11,CCCC(=O)Nc1ccc2c(c1)C(=O)N(C)[C@H]1CC[C@@H](CC(=O)NCc3ccccc3)O[C@@H]1CO2,-21.7%
12,COc1ccccc1S(=O)(=O)N[C@@H]1CC[C@H](CC(=O)N2CCOCC2)O[C@@H]1CO,16.9%
13,O=C(c1ccc(F)cc1)N1CCCCN2[C@H](C1)[C@@H](c1ccc(C#CC3(O)CCCC3)cc1)[C@@H]2CO,113% (active)
14,CN1c2ccc(-c3cccc(C#N)c3)cc2[C@H]2[C@H](CCN2S(=O)(=O)c2cccc(F)c2)[C@@H]1CO,41.7%
15,O=C(N[C@@H]1CC[C@H](CCn2cc(-c3ccccc3)nn2)O[C@H]1CO)c1cnccn1,20.6%
16,CCCNC(=O)C[C@H]1CC[C@H]2[C@@H](COC[C@H](O)CN2C(=O)Nc2c(C)noc2C)O1,-19.4%
17,CO[C@@H]1CN(C)C(=O)c2ccc(NS(=O)(=O)c3ccc(C)cc3)cc2OC[C@@H](C)N(Cc2nccs2)C[C@H]1C,41.1%
18,C[C@H]1CN([C@@H](C)CO)C(=O)c2c(c3ccccc3n2C)-c2ccccc2CO[C@H]1CN(C)S(=O)(=O)c1ccc(C#N)cc1,29.4%
19,C[C@H](CO)N1C[C@H](C)[C@H](CN(C)Cc2ccccc2)Oc2ncc(-c3ccccc3)cc2C1=O,23.4% and 14.8%
